Screen size: about 310,000 compounds; about 14,000 (4.5%) showed an effect of 50% or more. Effects have a minus sign here. The sample holds strong results, similar compounds and a random draw of the others, so the mix is not that of the screen.
These molecules were tested against human ether-à-go-go-related gene (hERG) potassium channel (human, UniProt Q12809) (assay: primary screen, population patch clamp on CHO cells stably expressing hERG; higher = less effect of the substance).
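Also: peak tail current of the secondary pulse compared with the same well before compound.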

human ether-à-go-go-related gene (hERG) potassium channel, sequence (Q12809 whole entry, looked up): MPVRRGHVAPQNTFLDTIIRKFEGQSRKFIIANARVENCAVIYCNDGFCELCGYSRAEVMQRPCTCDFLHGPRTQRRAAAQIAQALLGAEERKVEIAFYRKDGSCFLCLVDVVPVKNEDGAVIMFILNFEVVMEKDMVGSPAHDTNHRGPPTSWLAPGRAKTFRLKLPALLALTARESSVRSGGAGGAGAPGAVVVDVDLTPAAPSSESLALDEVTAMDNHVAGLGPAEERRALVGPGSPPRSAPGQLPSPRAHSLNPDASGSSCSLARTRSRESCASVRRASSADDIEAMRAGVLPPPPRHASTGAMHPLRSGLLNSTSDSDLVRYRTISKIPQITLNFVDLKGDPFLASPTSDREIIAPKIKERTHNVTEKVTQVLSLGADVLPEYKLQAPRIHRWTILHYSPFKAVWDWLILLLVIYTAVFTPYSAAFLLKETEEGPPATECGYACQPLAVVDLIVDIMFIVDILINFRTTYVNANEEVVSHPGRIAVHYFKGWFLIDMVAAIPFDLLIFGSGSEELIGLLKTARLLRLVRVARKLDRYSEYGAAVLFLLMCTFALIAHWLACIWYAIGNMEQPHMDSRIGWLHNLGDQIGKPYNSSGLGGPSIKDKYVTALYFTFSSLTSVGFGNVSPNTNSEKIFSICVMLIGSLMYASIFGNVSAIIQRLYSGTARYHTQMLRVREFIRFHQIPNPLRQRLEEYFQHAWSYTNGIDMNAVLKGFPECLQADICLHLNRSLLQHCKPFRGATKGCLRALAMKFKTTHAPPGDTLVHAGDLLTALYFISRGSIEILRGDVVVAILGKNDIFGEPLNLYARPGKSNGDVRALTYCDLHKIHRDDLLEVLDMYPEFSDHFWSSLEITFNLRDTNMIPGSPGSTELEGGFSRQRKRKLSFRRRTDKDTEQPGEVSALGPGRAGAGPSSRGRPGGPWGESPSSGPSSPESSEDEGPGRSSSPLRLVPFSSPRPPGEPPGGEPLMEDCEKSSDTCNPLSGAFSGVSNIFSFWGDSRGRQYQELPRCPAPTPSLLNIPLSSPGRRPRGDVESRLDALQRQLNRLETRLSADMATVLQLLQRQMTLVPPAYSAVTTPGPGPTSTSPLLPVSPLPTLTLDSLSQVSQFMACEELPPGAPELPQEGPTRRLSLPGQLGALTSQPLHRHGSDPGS

| Structure (SMILES) | hERG current change (%, negative = inhibition) at 10uM |
| --- | --- |
| CCOc1ccc(-n2c(-c3ccc(Br)cc3)c[n+]3c2CCCCC3)cc1.[Br-] | -77.7% |
| Cc1c(C(=O)N/N=C/c2ccc(N3CCOCC3)cc2)nc2ccccn12 | -1.87% |
| COc1ccc2[nH]c(C)c(CCN3C(=O)OC(C)(C)C3(C)O)c2c1 (stereo not drawn) | 9.02% |
| Brc1cccc(-c2nnc(SCc3ccon3)n2-c2ccccc2)c1 | -48.9% |
| Cl.OCCNc1nc2ccccc2n1CCN1CCCCC1 | -30.4% |
| COc1ccc(-c2cc(C(=O)NCc3cccs3)no2)cc1 | 7.1% |
| O=C(NCCN1CCOCC1)c1ccc(Cl)c(S(=O)(=O)N2CCCC2)c1 | -0.109% |
| Cc1cc(N2CCN(c3ccccc3)CC2)nc(N)n1.Cl | -42.9% |
| C=CCN(CC(=O)NCc1ccc(F)cc1)C(=O)c1csnn1 | -18.2% |
| Cc1cccc(NC(=O)COC(=O)Cc2cccc(C(F)(F)F)c2)c1C | 22.8% |
| CCN(CC)CCCn1c2c(c(SCC(=O)Nc3ccc4c(c3)OCO4)nc1=O)CCC2 | -44.6% |
| O=P(c1ccccc1)(c1ccccc1)c1nc(-c2ccccc2)oc1N1CCOCC1 | -20.5% |
| COc1ccc(CNC(=O)C2CCN(c3nccs3)CC2)cc1 | -31.8% |
| CSCCC(NS(=O)(=O)c1ccc(Cl)cc1)C(=O)OCc1c(Cl)cccc1Cl (stereo not drawn) | 6.45% |
| N#Cc1cn(-c2ccccc2)nc1-c1ccccc1 | 0.313% |
| CCOC(=O)c1ccc(S(=O)(=O)N2CCN(C(C)=O)CC2)cc1 | 0.122% |
| O=C(NC1CC2CCC(C1)N2Cc1ccccc1)c1ccccc1Br (stereo not drawn) | -20.1% |
| Cn1c(=O)c2c([nH]c(=S)n2CCCc2ccccc2)n(C)c1=O | 15.5% |
| Cc1cc(C)c(C#N)c(N2CCN(C(=O)C3COc4ccccc4O3)CC2)n1 (stereo not drawn) | -75.4% |
| COc1cc(CN2CCN(CC3CC3)CC2CCO)cc(OC)c1 (stereo not drawn) | 2.79% |
| Cc1cc2cccc(C)c2nc1SCC(=O)NNC(=O)c1ccco1 | 3.66% |

| Structure (SMILES) | hERG current change (%, negative = inhibition) at 10uM |
| --- | --- |
| CC(C)C(c1nnnn1Cc1cccs1)N1CCN(C(=O)c2ccco2)CC1 (stereo not drawn) | -31.6% |
| CCOc1cc(-c2cc(N)n[nH]2)cc(OCC)c1OCC | 14.6% |
| CCN(CC)CCN(Cc1cc2cc(C)ccc2[nH]c1=O)C(=O)Nc1ccccc1OC | -62.2% |
| Cc1ccccc1Cn1c(=O)n(Cc2ccco2)c(=O)c2ccccc21 | 2.24% |
| CCn1c(Cc2ccccc2)nnc1SCC(=O)Nc1ccccc1F | -5.46% |
| O=C(Nc1ccc(F)cc1)c1cc2ccccc2o1 | 20% |
| N#Cc1nc(-c2ccc(F)cc2)oc1N1CCN(C(=O)c2ccco2)CC1 | -75.2% |
| CC(C)CCNC(=O)Cn1c(=O)oc2cc(S(=O)(=O)N3CC(C)CC(C)C3)ccc21 (stereo not drawn) | 13.3% |
| COc1ccccc1/C=N/NC(=O)c1ccc(CN2C(=O)c3cccc4cccc2c34)cc1 | 2.35% |
| Cn1cc(S(=O)(=O)N2CCOCC2)cc1C(=O)Nc1cccc(Cl)c1 | -10.4% |
| COc1ccc(-c2cc(C)no2)cc1S(=O)(=O)N1CCN(C(=O)c2ccco2)CC1 | -6.28% |
| CCCCn1c(=NC(=O)c2ccco2)c(C(=O)OCC)cc2c(=O)n3cccc(C)c3nc21 | -81.6% |
| O=C(NC1CCCCC1)c1cc([N+](=O)[O-])ccc1N1CCCCC1 | -17% |
| Cc1ccc(S(=O)(=O)C(C#N)c2nc3ccccc3nc2OC(C)C)cc1 (stereo not drawn) | -5.65% |
| COc1ccc(-c2cc(C(=O)NCCCN3CCCC3=O)c3ccccc3n2)cc1 | -12% |
| CCCC1C(=O)Nc2ccccc2N1C(=O)c1cccc(C)c1 (stereo not drawn) | 2.13% |
| COc1cc(CN(C)CC2CCCN(CCc3ccccc3F)C2)cc(Cl)c1OC (stereo not drawn) | -69.8% |
| COc1ccc(Nc2ccnc3ccccc23)cc1.Cl | -33.8% |
| C/C(CC(=O)Nc1ccccc1[N+](=O)[O-])=N\NC(=O)COc1ccccc1C | -5.65% |
| O=C(NCCN1CCOCC1)c1ccc(CS(=O)(=O)c2ccc(Cl)cc2)o1 | -4.24% |
| Cc1cccn2c(=O)c3cc(C(=O)NCC4CCCO4)c(=N)n(CCN4CCOCC4)c3nc12 (stereo not drawn) | -69.4% |

| Structure (SMILES) | hERG current change (%, negative = inhibition) at 10uM |
| --- | --- |
| C/C(=N\NC(=O)c1ccc(CN2CCOCC2)cc1)c1cccc([N+](=O)[O-])c1 | -19.5% |
| Cc1sc2ncnc(OCC(=O)N3CCN(C(=O)c4ccco4)CC3)c2c1C | -30.8% |
| COc1cc2c(cc1OC)C(C)N(S(=O)(=O)c1ccc(C)cc1)CC2 (stereo not drawn) | -15% |
| O=C(CCNS(=O)(=O)c1ccc(OC(F)(F)F)cc1)N1CCN(C/C=C/c2ccccc2)CC1 | -81.5% |
| O=C(NCC(=O)N1CCN(C(=O)c2ccco2)CC1)c1ccccc1 | -7.74% |
| CCN1CCc2c(C#N)c(N3CCOCC3)nc(NCCO)c2C1 | 11.8% |
| Cc1ccc(C(=O)c2ccccc2C(=O)OCC(=O)NCCc2ccccc2)cc1 | -52.5% |
| O=C(NCc1ccco1)/C(=C/c1ccccc1)NC(=O)c1ccco1 | 4.72% |
| COc1cccc(NC(=O)CCCCCN2C(=O)[C@@H]3Cc4ccccc4CN3C2=O)c1 | -37.7% |
| Cc1cc(C)n2nc(SCCOc3ccccc3)nc2n1 | -38.7% |
| CC1=NN(C(=O)c2cccc(Cn3nc(C)c([N+](=O)[O-])c3C)c2)C(O)(C(F)(F)F)C1 (stereo not drawn) | 0.484% |
| COc1cc(NC(=O)CCCNC(=O)Cn2cnc3sc4c(c3c2=O)CCCC4)cc(OC)c1OC | 29.6% |
| CCOC(=O)c1cc2c(=O)n3ccccc3nc2n(Cc2ccco2)c1=NC(=O)c1ccc(OC)cc1OC | -54.2% |
| CCS(=O)(=O)Nc1cccc(C2=NN(S(C)(=O)=O)C(c3cccs3)C2)c1 (stereo not drawn) | -11.1% |
| O=C(CCS(=O)(=O)c1ccccc1)Nc1nc2c(s1)CCCC2 | 0.42% |
| COC(=O)c1sccc1NC(=O)Nc1ccccc1C | 9.22% |
| CC1(C)CC(N2CCCC2)=CC(=[N+]2CCCCCC2)C1.[I-] | -8.68% |
| Cc1cc(N2CCN(c3ccccc3)CC2)n2c(n1)nc1ccccc12 | -68.7% |
| CCCNC(=O)NC(=O)CSc1ncc(C(F)(F)F)cc1Cl | 12.6% |
| Cc1ccc(-c2csc3nc[nH]c(=S)c23)cc1C | 27.5% |
| O=C(O)CCNC(=O)OCC1c2ccccc2-c2ccccc21 | -6.49% |

| Structure (SMILES) | hERG current change (%, negative = inhibition) at 10uM |
| --- | --- |
| CC[N+](CC)(CCCCS(=O)(=O)[O-])CCNP1(=O)C=C(c2ccccc2)OC(c2ccccc2)=C1 | 9.75% |
| CCOC(=O)c1[nH]c2ccc(Br)cc2c1NC(=O)CNC | -7.67% |
| O=C(Oc1c(CN2CCOCC2)cc(Cl)c2cccnc12)c1cccs1 | -21.9% |
| COc1ccccc1NC(=O)CN1CCN(CC(=O)Nc2ccc(C)c(F)c2)CC1 | -70% |
| CN1CCN(c2ccc(C(F)(F)F)cc2NC(=O)c2ccco2)CC1 | -54.5% |
| CC1Cc2ccccc2N1S(=O)(=O)c1cccc(C(=O)NC2CC2)c1 (stereo not drawn) | -40% |
| CCOC(=O)CSc1nnc(NC(=O)c2cc([N+](=O)[O-])cc([N+](=O)[O-])c2)s1 | -8.83% |
| CCCCNCCOCCSc1ccc(Cl)cc1.O=C(O)C(=O)O | -43.5% |
| COc1ccccc1CN1C[C@@H]2C[C@@H](c3cccc(O)c3)N3CCC[C@@]23C1=O | -33.6% |
| O=C(O)CCn1cc(/C=C2\NC(=S)N(c3ccccc3)C2=O)c(-c2ccc(Br)cc2)n1 | 30.1% |
| CCOC(=O)c1ccc(-c2ccc(CO)o2)cc1 | -6.44% |
| Clc1ccc(OCCCCN2CCCCC2)cc1.O=C(O)C(=O)O | -65.5% |
| Fc1ccc(-[n+]2nc(Nc3ccccc3)sc2-c2cccc(Cl)c2Cl)cc1.[Cl-] | 8% |
| O=C(Nc1ccccc1Oc1ccccc1)C1CC1 | 12.2% |
| CCCCCn1c(SCCCC)nc2c1c(=O)[nH]c(=O)n2C | -3.74% |
| COc1cc2c(cc1OC)C(c1ccccc1)N(C(=O)c1cccc(S(C)(=O)=O)c1)CC2 (stereo not drawn) | -24% |
| O=C(CSc1nc(=O)n(CCCN2CCOCC2)c2c1CCCC2)Nc1ccc(Cl)cc1 | -77.7% |
| Nc1c(C(=O)Nc2ccc3c(c2)OCCO3)nnn1Cc1cccc(F)c1 | -4.88% |
